In PubChem BioAssay (NCI):
Compounds without any hit were thinned out: in the full panel of roughly 83,000, 20% have a hit.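 Method: cells in 96-well plates; compound added at one concentration; 48 h incubation; percent growth measured; values under 10 scored active.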 The source made the active and inactive calls.

Each molecule was assayed on EKVX NSCLC (assay: NCI-60 one-dose screen, 48 h (100 = growth as untreated, 0 = no growth, -100 = all killed)). Settings: 10 µM unless noted.

Row | Compound | growth
1 | CNS(=O)(=O)c1ccc(Nc2ccc(C(F)(F)F)cc2)c(-c2cn(C)cn2)c1 | 49% (inactive)
2 | CCS(=O)(=O)N1CCCC(C(=O)Nc2nc3ccc(NC(=O)c4ccc(F)c(OC)c4F)cc3s2)C1 (stereo not given) | 46.8% (inactive)
3 | COc1ccc(CCC2c3c(cc4c(c3OC)OCO4)CCN2C)cc1 (stereo not given) | -17.3% (active)
4 | Nc1nc(-c2ccccc2)c(N=Nc2ccc([N+](=O)[O-])cc2Cl)s1 | 89.2% (inactive)
5 | CN(C)c1nc(NCCNS(=O)(=O)c2ccc(C3=Nc4c(N)nc(N)nc4NC(c4ccccc4)C3)cc2)nc(Nc2ccc(F)cc2)n1 (stereo not given) | 51.4% (inactive)
6 | N/C(=N\c1nc2ccccc2s1)NC(=O)Nc1ccc(Cl)cc1Cl | -42.5% (active)
7 | CCCCn1c(O)c(N=Nc2nc(-c3cc4ccccc4oc3=O)cs2)c2cc(Br)ccc21 | 97.1% (inactive)
8 | Cc1cccc(-c2nc(Nc3cccc(S(N)(=O)=O)c3)c3ccccc3n2)c1 | 45.5% (inactive)
9 | Cn1cc(-c2cc(N)n3nc(-c4cn(C)c5ccccc45)cc3n2)c2cc(Br)ccc21 | -22.1% (active)
10 | COc1cc2c(c(OC)c1OC)C(=O)CC(c1cccc(NC(=O)c3cc(NC(=O)[C@H](C)N)ccc3Cl)c1)O2 (stereo not given in full) | 48.4% (inactive)
11 | C#CCOc1cc(N(CC)CC)ccc1C(C(=O)NC(C)(C)C)N(C(=O)C1CCc2cc(F)ccc2O1)c1cc(C)cc(C)c1 (stereo not given) | 33.3% (inactive)
12 | Cc1ccc(C2=NN(c3nc(-c4cc5ccccc5oc4=O)cs3)C(c3ccc(C)cc3)C2)cc1 (stereo not given) | 93.6% (inactive)
13 | Cn1cc(-c2nc(N)nnc2-c2c[nH]c3ccc(F)cc23)c2cc(Br)cnc21 | 26.2% (inactive)

These molecules were tested on SN12C renal in the same assay as above. Settings: 10 µM unless noted.

Row | Compound | growth
14 | Brc1ccc(-c2n(Cc3ccc4ccccc4c3)c(-c3ccccc3)c(-c3ccccc3)[n+]2Cc2ccc3ccccc3c2)cc1 | -85.4% (active)
15 | O=C1CCCc2cc(OCC(=O)N3CCCCC3)ccc2N1 | 114% (inactive)
16 | COc1cc2c3c(n(CCCN4CCC[C@@H]4CO)c(=O)c2cc1OC)-c1cc2c(cc1C3=O)OCO2 | -91.7% (active)
17 | CC(=O)c1c(N)c(C#N)cn1-c1ccc(Cl)cc1Cl | 100% (inactive)
18 | Cc1ccc(C2CC(c3ccc(S(=O)(=O)NCCNc4nc(Nc5ccc(F)cc5)nc(N(C)C)n4)cc3)=Nc3c(N)nc(N)nc3N2)cc1 (stereo not given) | 74.2% (inactive)
19 | Cc1ccc(C(=O)C(c2c[nH]c3ccccc23)c2c[nH]c3ccccc23)cc1 | -12.8% (active)
20 | COc1cc(-c2nc3ccc(C)cc3[nH]2)ccc1OCc1nnc(-c2ccc(Br)cc2)o1 | 36.2% (inactive)
21 | Nc1nnc(-c2c[nH]c3ccc(Br)cc23)c(-c2c[nH]c3ncc(Br)cc23)n1 | 46.5% (inactive)
22 | Cc1ccc(-c2nc(C#N)c(S(=O)(=O)N3CCN(S(=O)(=O)c4ccc(Cl)cc4)CC3)o2)cc1 | 93.4% (inactive)
23 | CCOC(=O)C1=C(N)N(c2ccccc2)C2=C(C(=O)CC(C)(C)C2)C1c1ccccc1Cl (stereo not given) | 75% (inactive)
24 | Cc1ccc(C(=O)NN2C(=O)/C(=C/C=C/c3ccc([N+](=O)[O-])o3)SC2=S)cc1 | -89.3% (active)
25 | CCCS(=O)(=O)N1CCCC(C(=O)Nc2nc3ccc(NC(=O)c4ccc(F)c(OC)c4F)cc3s2)C1 (stereo not given) | 65.5% (inactive)
26 | O=C1CC(Sc2n[nH]c(-c3ccncc3)n2)C(=O)N1c1ccc(Br)cc1 (stereo not given) | 93.6% (inactive)
27 | COc1ccc(NC(=O)Nc2ccc(OCc3ccc(F)cc3)cc2)cc1 | 55.7% (inactive)
28 | COc1ccc(/C=C/c2nc3ccccc3n3c(-c4ccc(Cl)cc4)nnc23)cc1 | 91.7% (inactive)
29 | CC1(C)CC[C@]2(C(=O)O)CC[C@]3(C)C(=CCC4[C@@]5(C)C[C@@H](O)[C@@H]6OC(c7ccccc7Br)OC[C@@]6(C)C5CC[C@]43C)C2C1 (stereo not given in full) | 14.9% (inactive)
30 | CC(=O)OCC1OC(OC2C(COC(C)=O)OC(n3cc(COc4ccc5ccc(=O)oc5c4)nn3)C(OC(C)=O)C2OC(C)=O)C(OC(C)=O)C(OC(C)=O)C1OC(C)=O (stereo not given) | 98.3% (inactive)
31 | COc1ccc(Cc2nn(CC(=O)N/N=C/c3ccc(F)cc3)c(=O)c3c(C)noc23)cc1 | -0.271% (active)
32 | O=C(c1ccccc1)C(c1c[nH]c2ccccc12)c1c[nH]c2ccccc12 | 49% (inactive)

Row | Compound | growth
33 | N=C1N=C(SCc2nc3ccccc3[nH]2)NC(=O)/C1=C/c1ccc(Cl)cc1 | 98.6% (inactive)
34 | Cn1cc(-c2cc3nc(-c4c[nH]c5ccc(Cl)cc45)cc(N)n3n2)c2ccccc21 | -65.9% (active)
35 | CC1(C)CC[C@]2(C(=O)O)CC[C@]3(C)C(=CCC4[C@@]5(C)C[C@@H](O)[C@@H]6OC(c7ccco7)OC[C@@]6(C)C5CC[C@]43C)C2C1 (stereo not given in full) | 20% (inactive)
36 | COc1ccc(C2CC(c3ccc(S(=O)(=O)NCCNc4nc(Nc5ccc(F)cc5)nc(N(C)C)n4)cc3)=Nc3c(N)nc(N)nc3N2)cc1 (stereo not given) | 81.1% (inactive)
37 | O=C(Nc1ccccc1)N1CCN(c2cc(-c3cn(-c4ccccc4)nc3-c3cccc(O)c3)ccn2)CC1 | 88.8% (inactive)
38 | CNS(=O)(=O)c1ccc(Nc2ccc(C(F)(F)F)cc2)c(-c2cn(C)cn2)c1 | 41.9% (inactive)
39 | CCS(=O)(=O)N1CCCC(C(=O)Nc2nc3ccc(NC(=O)c4ccc(F)c(OC)c4F)cc3s2)C1 (stereo not given) | 83.7% (inactive)
40 | COc1ccc(CCC2c3c(cc4c(c3OC)OCO4)CCN2C)cc1 (stereo not given) | -18.6% (active)
41 | Nc1nc(-c2ccccc2)c(N=Nc2ccc([N+](=O)[O-])cc2Cl)s1 | 83.7% (inactive)
42 | CN(C)c1nc(NCCNS(=O)(=O)c2ccc(C3=Nc4c(N)nc(N)nc4NC(c4ccccc4)C3)cc2)nc(Nc2ccc(F)cc2)n1 (stereo not given) | 37.8% (inactive)
43 | N/C(=N\c1nc2ccccc2s1)NC(=O)Nc1ccc(Cl)cc1Cl | -88.7% (active)
44 | CCCCn1c(O)c(N=Nc2nc(-c3cc4ccccc4oc3=O)cs2)c2cc(Br)ccc21 | 101% (inactive)
45 | Cc1cccc(-c2nc(Nc3cccc(S(N)(=O)=O)c3)c3ccccc3n2)c1 | 51.7% (inactive)
46 | Cn1cc(-c2cc(N)n3nc(-c4cn(C)c5ccccc45)cc3n2)c2cc(Br)ccc21 | -43.9% (active)
47 | COc1cc2c(c(OC)c1OC)C(=O)CC(c1cccc(NC(=O)c3cc(NC(=O)[C@H](C)N)ccc3Cl)c1)O2 (stereo not given in full) | 51.8% (inactive)
48 | C#CCOc1cc(N(CC)CC)ccc1C(C(=O)NC(C)(C)C)N(C(=O)C1CCc2cc(F)ccc2O1)c1cc(C)cc(C)c1 (stereo not given) | 30.9% (inactive)
49 | Cc1ccc(C2=NN(c3nc(-c4cc5ccccc5oc4=O)cs3)C(c3ccc(C)cc3)C2)cc1 (stereo not given) | 104% (inactive)
50 | Cn1cc(-c2nc(N)nnc2-c2c[nH]c3ccc(F)cc23)c2cc(Br)cnc21 | 10.4% (inactive)
